# Calls of active or inactive are those of the source. Unless noted, the rule behind the calls is not given here.
# Assays:
# [1] = resazurin metabolic signal in HepG2 cells – cell-based, resazurin fluorescence, 24 h, PK04 Diversity Set, profiling panel (AID 1172); conditions: HepG2 viability, higher = more signal
# [2] = budding yeast growth changes without added modifier – OD600, strain BY4716, 24 h, basal condition, primary screen (AID 1173); conditions: S. cerevisiae BY4716 growth, OD600, 24 h; higher = more signal, called active from +8 up or from −8 down
# [3] = viability profiling in MM1S myeloma cells – cell-based, resazurin fluorescence, basal, 24 h, PK04 Diversity Set, profiling panel (AID 1174); conditions: higher = more signal, called active from +8 up or from −8 down;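 note: MM1S multiple myeloma cell line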
# [4] = molecular target: Dihydroorotate dehydrogenase (quinone), mitochondrial (Plasmodium falciparum (isolate 3D7)) (UniProt Q08210); test: inhibition of P. falciparum DHODH – biochemical, C-terminal His tag, absorbance 600 nm, primary screen (AID 1175); conditions: PfDHODH enzyme, DCIP absorbance 600 nm; higher = more signal, called active from +8 up or from −8 down;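 note: recombinant parasite enzyme with a five histidine tag at its C terminus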
# Chain of Dihydroorotate dehydrogenase (quinone), mitochondrial (Plasmodium falciparum (isolate 3D7)) (Q08210 whole entry, looked up): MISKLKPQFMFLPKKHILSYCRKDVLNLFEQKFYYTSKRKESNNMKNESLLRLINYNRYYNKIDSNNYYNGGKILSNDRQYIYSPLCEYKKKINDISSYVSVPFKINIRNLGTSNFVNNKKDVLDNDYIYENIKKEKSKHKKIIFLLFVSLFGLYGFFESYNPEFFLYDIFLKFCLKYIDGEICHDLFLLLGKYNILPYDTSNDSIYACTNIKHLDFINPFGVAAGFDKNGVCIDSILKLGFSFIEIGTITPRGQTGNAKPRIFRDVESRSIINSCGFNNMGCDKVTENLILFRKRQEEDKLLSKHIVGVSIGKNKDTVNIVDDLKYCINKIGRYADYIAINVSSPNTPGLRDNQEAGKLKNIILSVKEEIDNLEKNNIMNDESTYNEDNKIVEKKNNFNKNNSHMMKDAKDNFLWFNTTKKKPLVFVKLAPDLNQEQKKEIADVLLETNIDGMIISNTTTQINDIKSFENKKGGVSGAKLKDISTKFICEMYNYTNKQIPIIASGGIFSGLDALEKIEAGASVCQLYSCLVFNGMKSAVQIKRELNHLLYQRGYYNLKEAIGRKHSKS
# [5] = inhibition of PAO1 biofilm formation – strain PAO1, LB-PBS medium, absorbance 600 nm, primary screen (AID 1176); conditions: P. aeruginosa PAO1 growth/biofilm, A600, 12 h; higher = more signal
# [6] = growth modulation of vineyard yeast isolate – strain RM11-1a, OD600, basal, 24 h, primary screen (AID 1177);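 note: cultures grown under basal conditions with no added stressor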; conditions: S. cerevisiae RM11-1a growth, OD600, 24 h; higher = more signal, called active from +8 up or from −8 down
# [7] = growth of efflux-deficient E. coli DRC39 – strain DRC39, OD650, 24 h, E. coli filamentation inducers, primary screen (AID 1178);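 note: growth measured as culture turbidity by optical density at 650 nm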; conditions: E. coli DRC39 acrAB, higher = more signal, called active from +8 up or from −8 down
# [8] = growth of efflux-deficient E. coli DRC39 – strain DRC39, OD650, 48 h, E. coli filamentation inducers, primary screen (AID 1179);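 note: screen aims at cell division blockers that make cells filament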; conditions: E. coli DRC39 delta-acrAB growth, higher = more signal, called active from +8 up or from −8 down
# [9] = viability profiling in RPMI8226 myeloma cells – cell-based, resazurin fluorescence, basal, 24 h, PK04 Diversity Set, profiling panel (AID 1180); conditions: higher = more signal;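 note: RPMI8826 multiple myeloma cell line at 5000 cells per well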
# [10] = molecular target: E3 ubiquitin-protein ligase XIAP (Homo sapiens) (UniProt P98170); test: small molecules binding XIAP protein – biophysical, small-molecule microarray, fluorescence 635 nm, primary screen (AID 1181); conditions: higher = more signal;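 note: score merges 667 nm emission and signal to noise over triplicate slides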
# Chain of E3 ubiquitin-protein ligase XIAP (Homo sapiens) (P98170 whole entry, looked up, the tested form may be a part): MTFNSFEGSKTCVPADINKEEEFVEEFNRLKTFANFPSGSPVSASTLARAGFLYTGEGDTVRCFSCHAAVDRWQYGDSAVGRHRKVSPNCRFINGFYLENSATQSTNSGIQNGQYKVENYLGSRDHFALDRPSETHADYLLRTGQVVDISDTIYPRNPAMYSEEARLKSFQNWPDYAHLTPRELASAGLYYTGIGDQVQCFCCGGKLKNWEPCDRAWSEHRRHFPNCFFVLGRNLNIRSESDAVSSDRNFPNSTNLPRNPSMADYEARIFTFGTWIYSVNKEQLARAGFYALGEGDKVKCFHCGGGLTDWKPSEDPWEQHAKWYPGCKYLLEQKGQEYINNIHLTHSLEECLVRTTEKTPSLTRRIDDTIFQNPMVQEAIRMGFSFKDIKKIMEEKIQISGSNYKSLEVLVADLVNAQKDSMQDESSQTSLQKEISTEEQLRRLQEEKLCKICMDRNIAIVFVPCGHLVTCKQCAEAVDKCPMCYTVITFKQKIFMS
# [11] = system: XIP peptide (Xip251-270) binding; test: XIP fragment 251-270 binding compounds – biochemical, small-molecule microarray, fluorescence 635/667 nm, 0.1 µg/mL protein, primary screen (AID 1182); conditions: fluorescent protein binding, 635 nm, higher = more signal, called active from +8 up or from −8 down
# XIP peptide (Xip251-270) = test: compounds binding XIP fragment 251-270 – biochemical, small-molecule microarray, fluorescence 635/667 nm, 0.5 µg/mL protein, primary screen (AID 1183); conditions: fluorescence 635 nm, higher = more signal
# [12] = blood-stage malaria parasite viability loss – strain 3D7, DAPI fluorescence, 100 nL, primary screen (AID 1184);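 note: parasites grown inside human red blood cells in medium with human serum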; conditions: P. falciparum 3D7 growth, 3 d, higher = more signal
# [13] = molecular target: Homeobox protein Hox-A13 (Mus musculus) (UniProt Q62424); test: disruptors of Hoxa13 oligonucleotide interaction – biochemical, fluorescence polarization, labeled oligonucleotide, primary screen (AID 1185); conditions: Hoxa13:DNA binding, 15 min, higher = more signal, called active from +8 up or from −8 down
# Chain of Homeobox protein Hox-A13 (Mus musculus) (Q62424 whole entry, looked up): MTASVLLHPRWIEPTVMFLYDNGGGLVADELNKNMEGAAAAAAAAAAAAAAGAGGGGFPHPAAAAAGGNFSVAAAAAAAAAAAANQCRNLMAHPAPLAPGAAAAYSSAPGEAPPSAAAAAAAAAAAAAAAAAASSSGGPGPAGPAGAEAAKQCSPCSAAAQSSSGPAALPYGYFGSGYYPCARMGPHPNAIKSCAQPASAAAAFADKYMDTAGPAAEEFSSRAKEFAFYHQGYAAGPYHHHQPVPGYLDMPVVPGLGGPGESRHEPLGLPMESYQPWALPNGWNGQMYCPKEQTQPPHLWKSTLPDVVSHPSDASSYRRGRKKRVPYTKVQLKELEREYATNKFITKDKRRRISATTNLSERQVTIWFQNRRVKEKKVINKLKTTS
# [14] = blockers of DNA damage checkpoint Chk1 activation – imaging, HeLa, hydroxyurea, phospho-Chk1 antibody, percent positive cells, primary screen (AID 1186); conditions: hydroxyurea-induced phospho-Chk1 immunofluorescence imaging, higher = more signal
# [15] = blockers of DNA damage checkpoint Chk1 activation – imaging, HeLa, hydroxyurea, phospho-Chk1 nuclear intensity, primary screen (AID 1187); conditions: hydroxyurea-induced phospho-Chk1 immunofluorescence imaging, higher = more signal
SMILES,z-score [1],z-score [2],z-score [3],composite z-score [4],z-score [5],z-score [6],z-score [7],z-score [8],z-score [9],composite z-score [10],composite z-score [11],composite z-score (XIP peptide (Xip251-270)),z-score [12],z-score [13],z-score [14],z-score [15]
C#CCNC(=O)[C@H](Cc1ccccc1)NC(=O)[C@@H](N=[N+]=[N-])C(C)C,0.664,-1.19 (inactive),0.633 (inactive),-0.635 (inactive),-0.24 (inactive),-0.597 (inactive),0.713 (inactive),0.626 (inactive),0.816,0.117,0.056 (inactive),0.262,-0.765,-0.747 (inactive),0.744 (inactive),0.815 (inactive)
NC(N)=NCc1cn(CCc2c[nH]c3ccccc23)nn1,-0.739,0.274 (inactive),-0.237 (inactive),-26.7 (active),0.0429 (inactive),0.191 (inactive),0.148 (inactive),-0.0579 (inactive),-0.533,-0.163,1.35 (inactive),0.937,0.743,-2.09 (inactive),0.568 (inactive),-0.248 (inactive)
C[n+]1ccc(CCCO)cc1,-0.744,0.883 (inactive),-0.255 (inactive),-4.35 (inactive),-0.199 (inactive),0.684 (inactive),-1.02 (inactive),-1.1 (inactive),-0.551,0.769,0.955 (inactive),1.02,-1.21,-2.17 (inactive),-0.0124 (inactive),0.102 (inactive)
C=C(/C=C/CNS(=O)(=O)c1ccc(C)cc1)[C@H](O)[C@H]1CCCN1S(=O)(=O)c1ccccc1[N+](=O)[O-],-0.0339,0.587 (inactive),0.113 (inactive),0.858 (inactive),-0.447 (inactive),1.41 (inactive),1.45 (inactive),0.579 (inactive),0.0925,-0.0582,-0.121 (inactive),0.729,-2.04,-5.58 (inactive),-0.0778 (inactive),0.181 (inactive)
COc1cc2c(cc1O)C(C)N(Cc1cc3c(cc1Br)OCO3)CC2 (centres undefined),-0.587,-0.272 (inactive),0.297 (inactive),-9.46 (active),-0.351 (inactive),0.526 (inactive),0.553 (inactive),0.0553 (inactive),0.538,-0.157,1.5 (inactive),0.291,-2.03,-1.58 (inactive),-0.765 (inactive),-1.06 (inactive)
COC(=O)C1(Cc2ccccc2)C=C2C(=C(c3ccccc3)C(=O)C2C)CN1 (centres undefined),-1.33,0.369 (inactive),-2.99 (inactive),-1.03 (inactive),1.04 (inactive),0.109 (inactive),-1.25 (inactive),-0.628 (inactive),-1.78,-0.217,-0.401 (inactive),0.691,-0.246,-9.2 (active),0.222 (inactive),0.532 (inactive)
C=CCOC(=O)[C@@H]1[C@H]2C(=O)O[C@H](c3ccccc3)[C@H](c3ccccc3)N2[C@H](c2ccc(OCCOC(=O)[C@H]3C[C@H]4C(=O)N[C@@H](CCCC[N+](C)(C)C)C(=O)N4[C@H]3c3ccc(O)cc3)cc2)[C@@]12C(=O)Nc1ccc(I)cc12,-0.792,1.47 (inactive),-0.706 (inactive),-0.353 (inactive),2.01 (inactive),2.12 (inactive),-0.877 (inactive),-1.37 (inactive),-0.578,0.0623,0.708 (inactive),0.873,-1.16,-0.103 (inactive),-0.655 (inactive),-0.636 (inactive)
CC=CC(O)C1C=CC2C(=O)N(c3ccccc3)C(=O)C2N1Nc1ccc([N+](=O)[O-])cc1 (centres undefined),-0.0211,0.0621 (inactive),-0.156 (inactive),-0.213 (inactive),0.71 (inactive),-0.372 (inactive),-1.19 (inactive),-0.279 (inactive),0.0388,-0.0807,0.542 (inactive),0.135,1.01,-3.01 (inactive),-0.263 (inactive),-0.973 (inactive)
[N-]=[N+]=NCc1ccccc1C[C@@]1(C(=O)NCCN2CCOCC2)N=C(c2ccc(OCCCO)cc2)O[C@@H]1c1ccccc1N=[N+]=[N-],-0.61,-1.22 (inactive),-0.37 (inactive),0.699 (inactive),0.124 (inactive),-0.304 (inactive),0.647 (inactive),-0.456 (inactive),-0.0843,0.318,1.51 (inactive),0.767,-2.75,-2.44 (inactive),-0.402 (inactive),-0.753 (inactive)
[N-]=[N+]=NCc1ccccc1C[C@]1(C(=O)NCC(O)CO)N=C(c2ccc(OCCCO)cc2)O[C@H]1c1ccccc1CN=[N+]=[N-] (some centres undefined),-0.459,-0.804 (inactive),-0.449 (inactive),-0.212 (inactive),1.09 (inactive),0.18 (inactive),0.78 (inactive),-0.012 (inactive),-0.881,-0.149,0.311 (inactive),0.75,-2.78,-0.829 (inactive),0.458 (inactive),0.414 (inactive)
C=C(C(=O)CC[C@H](OC(C)=O)c1cccc(OCCO)c1)C(C)C,-1.23,-0.105 (inactive),-0.748 (inactive),-0.781 (inactive),-0.411 (inactive),0.0297 (inactive),-1.04 (inactive),-0.86 (inactive),-0.559,0.0454,-0.252 (inactive),0.565,-1.96,-4.74 (inactive),0.885 (inactive),0.41 (inactive)
COCCOC(=O)N1C(=O)[C@@]2(c3cc(C#CC4(O)CCCCCC4)ccc31)[C@H](c1ccccc1OCCO)N1[C@H](c3ccccc3)[C@H](c3ccccc3)OC(=O)[C@H]1[C@@H]2C(N)=O,-1.51,1.53 (inactive),-8.29 (active),0.173 (inactive),1.91 (inactive),2.91 (inactive),-0.197 (inactive),-0.31 (inactive),-6.79,-0.287,0.151 (inactive),0.774,-2.07,-2.04 (inactive),0.141 (inactive),-0.377 (inactive)
O=C(O)[C@]1(Cc2ccccc2)N=C(c2ccc(OCCCO)cc2)O[C@@H]1c1ccccc1,0.424,-1.13 (inactive),0.723 (inactive),0.84 (inactive),-0.912 (inactive),-0.002 (inactive),0.0717 (inactive),1.01 (inactive),1.09,-0.258,-0.243 (inactive),0.48,1.24,-4.93 (inactive),0.282 (inactive),0.37 (inactive)
C[C@H]1C2=C3C(CC[C@H]4C(OCc5ccc(F)cc5C(F)(F)F)OC[C@](C)([C@@H]34)N(C(=O)OC(C)(C)C)C2)C2COC(=O)OCC21 (some centres undefined),-1.33,-0.0764 (inactive),-1.43 (inactive),-0.047 (inactive),0.371 (inactive),0.235 (inactive),-0.698 (inactive),-0.398 (inactive),-1.18,0.572,0.172 (inactive),0.551,-0.121,-3.49 (inactive),0.671 (inactive),0.439 (inactive)
CC=CC(O)C1C=CC2C(=O)N(C)C(=O)C2N1Nc1ccc([N+](=O)[O-])cc1[N+](=O)[O-] (centres undefined),-1.12,0.554 (inactive),-0.831 (inactive),0.295 (inactive),0.599 (inactive),0.658 (inactive),-0.476 (inactive),-0.618 (inactive),-0.606,-0.247,0.32 (inactive),0.266,0.619,-0.734 (inactive),-0.0994 (inactive),-0.104 (inactive)
COc1cc(OC)c(C(O)C2C=CC3C(=O)N(c4ccccc4)C(=O)C3N2Nc2ccc(C#N)cc2)cc1Br (centres undefined),-0.99,-6.31 (inactive),-0.408 (inactive),1.49 (inactive),0.984 (inactive),-0.759 (inactive),-0.628 (inactive),-0.0118 (inactive),-0.758,-0.0181,3.12 (inactive),0.796,-0.365,-3.36 (inactive),-0.002 (inactive),-0.795 (inactive)
CC(C)C[C@@H]1NC(=O)[C@H]2C[C@@H](C(=O)NCCCCCC[N+](C)(C)C)[C@@H](c3cccc(OCCO)c3)N2C1=O,1.15,-0.703 (inactive),0.288 (inactive),-1.16 (inactive),-0.819 (inactive),-0.215 (inactive),0.481 (inactive),0.442 (inactive),0.571,-0.188,0.506 (inactive),0.748,-0.411,-5.33 (inactive),-0.481 (inactive),-0.503 (inactive)
O=C1NC(=O)C2C1C=CC(C(O)c1ccc(Br)cc1)N2Nc1ccccn1 (centres undefined),-0.917,0.154 (inactive),-0.817 (inactive),-0.347 (inactive),1.45 (inactive),-1.44 (inactive),0.421 (inactive),0.956 (inactive),-0.913,0.367,0.623 (inactive),0.883,0.284,-0.555 (inactive),0.48 (inactive),0.784 (inactive)
CC(C)CNC(=O)[C@@]1(c2ccc([N+](=O)[O-])cc2)CC(=O)N(C2CCCCC2)[C@@H]1c1ccc(CO)cc1I,0.201,-0.871 (inactive),-0.0126 (inactive),0.797 (inactive),0.304 (inactive),-0.294 (inactive),0.175 (inactive),-0.683 (inactive),0.447,0.169,0.551 (inactive),0.792,-0.923,-4.89 (inactive),0.093 (inactive),-0.208 (inactive)

# — PubChem BioAssay
